The source of these data is PubChem BioAssay (NCATS).

Results filed as inconclusive are left out. A call without a number means that no potency is given here. Active and inactive are the calls of the source. The call rests on the fitted dose curve; in most records, active means well fitted inhibition curve with a large enough effect; inconclusive means small, poorly fitted or top-dose-only effect; inactive means flat fitted curve, though single readings scatter. Where a SMILES comes first, the peptide text is derived from it. [ ]: non-standard residue; d: D form. ξ: configuration not given here. dPhe(4-Cl) = N[C@H](Cc1ccc(Cl)cc1)C(=O)O; d2Nal = N[C@H](Cc1ccc2ccccc2c1)C(=O)O; ξPhe(βξ-Me) = CC(c1ccccc1)C(N)C(=O)O; dCit = NC(=O)NCCC[C@@H](N)C(=O)O; d3Pal = N[C@H](Cc1cccnc1)C(=O)O; ξLac(3-iPr) = CC(C)CC(O)C(=O)O; NMeV = CN[CH](C(=O)O)C(C)C; GABA = NCCCC(=O)O; βAla = NCCC(=O)O
Potency means the concentration at half of the fitted maximal effect.

A short description of this assay: Primary qHTS for inhibitors of nuclear receptor binding SET domain protein 2 (NSD2) in an isogenic RCH-ACV NSD2 p.E1099K mutant (9B) (AID 1645876). Further: nearly all actives have a fitted effect of over 70% in size. The settings on record: RCH-ACV (leukaemia line) NSD2 E1099K (9B) viability, CellTiter-Glo, 72 h; series mostly up to 44.9 µM. (In general: Quantitative high-throughput screening tests each substance at several concentrations.)
For `C=C[C@@]12COC(=O)C(=C)C1[C@@H](O)[C@H](C(=C)C(=O)OC)[C@@H](OC(=O)C(=C)CO)C2` (some centres undefined), the Potency is 8.93 µM (active). To `CC1(C)CCC[C@@]2(C)C1[C@H](OC(=O)/C=C/C=C/C(=O)O)C=C1COC(=O)[C@@]12O` (some centres undefined) belongs “inactive”; to `CC(C)=CCC/C(C)=C/CO[C@@H]1O[C@H](CO)[C@@H](O)[C@H](O)[C@H]1O`, “inactive”. To `C=CC1C(OC2OC(CO)C(O)C(O)C2O)OC=C(C(=O)OC)C1CC1CC(=O)CC(CCc2ccc(O)cc2)O1` (centres undefined) belongs “inactive”; to `COc1cc(C(=O)O)ccc1OC1OC(CO)C(O)C(O)C1O` (centres undefined), “inactive”; to `CC(=O)O[C@@H]1[C@@H](OC(=O)/C=C/c2ccccc2)[C@@H](OC(C)=O)[C@H](O[C@H]2[C@@H]3C=CO[C@@H](O[C@@H]4O[C@H](CO)[C@@H](O)[C@H](O)[C@H]4O)[C@@H]3[C@@]3(CO)O[C@@H]23)O[C@H]1C`, “inactive”. Regarding `CCOc1cc(C)c(Cl)cc1S(=O)(=O)n1cnc2ccccc21`, the Potency entry is “inactive”. With `CC(=O)OC1CC2(C)C3=CCC4(C)C5C(O)C(O)C(C(C)C)C5(C)CCC4(C)C3CCC2C(C)(C)C1OC1OC(CO)C(O)C(O)C1O` (centres undefined) the entry was “inactive”; with `CC1(C)CC[C@]2(C(=O)O)CC[C@]3(C)C(=CCC4[C@@]5(C)CC[C@H](O[C@@H]6O[C@H](C(=O)O)[C@@H](O[C@@H]7OC[C@@H](O)[C@H](O)[C@H]7O)[C@H](O)[C@H]6O)C(C)(C)C5CC[C@]43C)C2C1O` (some centres undefined), “inactive”. For the compound `C=C1CCC2C(C)(C(=O)O)CCCC2(C)C1CC/C(=C\CO)CO` (centres undefined), the Potency entry is “inactive”. To `C[C@@]1(O)[C@H](O)[C@@H](CO)O[C@H]1n1ccc(N)nc1=O` belongs 20.5 µM (active); to `CO[C@H]1C[C@@H]2CC[C@@H](C)[C@@](O)(O2)C(=O)C(=O)N2CCCC[C@H]2C(=O)O[C@H]([C@H](C)C[C@@H]2CC[C@@H](OP(C)(C)=O)[C@H](OC)C2)CC(=O)[C@H](C)/C=C(\C)[C@@H](O)[C@@H](OC)C(=O)[C@H](C)C[C@H](C)/C=C/C=C/C=C/1C`, 0.0118 µM (active); to `CC(C)CC1OC(=O)C2CCCN2C(=O)CCNC(=O)C(Cc2ccccc2)NC(=O)C(C(C)C)N(C)C(=O)C(C(C)C)N(C)C1=O` (centres undefined) (cyclo([ξLac(3-iPr)][NMeV][NMeV]F[βAla]P); configuration not given here), “inactive”. To `CC(=O)N[C@H](Cc1ccc2ccccc2c1)C(=O)N[C@H](Cc1ccc(Cl)cc1)C(=O)N[C@H](Cc1cccnc1)C(=O)N[C@@H](CO)C(=O)N[C@@H](Cc1ccc(O)cc1)C(=O)N[C@H](CCCNC(N)=O)C(=O)N[C@@H](CC(C)C)C(=O)N[C@@H](CCCN=C(N)N)C(=O)N1CCC[C@H]1C(=O)N[C@H](C)C(N)=O` (Ac-[d2Nal][dPhe(4-Cl)][d3Pal]SY[dCit]LRP[dA]-NH2) belongs “inactive”. For `CC/C=C\C/C=C\C/C=C\CCCCCCCC(=O)OCC(O)COC1OC(CO)C(O)C(O)C1O` (centres undefined), the Potency result is “inactive”.

`COc1c2c(c(C)c3c1C(=O)OC3)OC1(C)CC(O)C(C(C)(C)O)C(C)(CCC(=O)O)C1C2` (centres undefined): the Potency entry is “inactive”. With `CC1(C)CCCC2(C)C1C(O)C=C(CO)C2(O)CO` (centres undefined) the entry was “inactive”; with `Cc1nc(NC(=O)N2CCCC2C(N)=O)sc1-c1csc(C(C)(C)C)n1` (centres undefined), 4.59 µM (active); with `CC1NC(=O)CCCNC(=O)C(Cc2c[nH]c3ccccc23)NC(=O)C(C)NC(=O)C(C(C)C)NC(=O)C(C(C)c2ccccc2)NC(=O)C(C(C)C)NC1=O` (stereo not drawn) (cyclo([GABA]AV[ξPhe(βξ-Me)]VAW); configuration not given here), “inactive”. With `C=C[C@H]1C(O[C@@H]2O[C@H](CO)[C@@H](O)[C@H](O)[C@H]2O)OC=C2C(=O)N3CCc4c([nH]c5ccccc45)[C@H]3C[C@H]21` (some centres undefined) the entry was “inactive”. To `CC(C)C(N)C(=O)OCCOCn1cnc2c(=O)[nH]c(N)nc21` (centres undefined) belongs “inactive”. `C=C1[C@H](OC(C)=O)[C@H]2[C@@H](OC(C)=O)[C@](C)(OC(C)=O)C[C@]2(OC(C)=O)C(=O)[C@H](C)/C=C/C(C)(C)C(=O)[C@H](OC(=O)C(C)CC)[C@H]1OC(C)=O` (some centres undefined): the Potency entry is “inactive”.

For `CC(C)CC(=O)O[C@@H]1OC=C(CO[C@@H]2O[C@H](CO)[C@@H](O)[C@H](O)[C@H]2O)[C@H]2[C@@H]3O[C@H]3[C@@](O)(CO)[C@@H]12`, the Potency result was “inactive”. For `COc1cc(O)cc(C)c1C(=O)O[C@@H]1[C@H](O)[C@@H](CO)O[C@H]1n1ccc(=O)[nH]c1=O`, the Potency entry is “inactive”.
